Source: PubChem BioAssay (several laboratories)
Most compounds without a hit are left out; they make up all but 4.5% or so of the library.
GRK2 aptamer HTS = human GRK2 inhibition via aptamer displacement; bead flow cytometry, FAM-aptamer displacement from GRK2; inhibition of aptamer binding, % at 10 µM; actives 0.59% (n = 330,000); AID 488847;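 active means inhibition of aptamer binding above 40%, roughly 3 SD of noise, on plates passing a quality check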;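 further: median bead fluorescence of bound FAM aptamer so fluorescent compounds give negative values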
HDAC3 inhib = inhibitors of human histone deacetylase 3 | O15379 | recombinant HDAC3, fluorogenic peptide/trypsin coupled, fluorescence | inhibition, % at 8.3 µM | actives 0.15% (n = 320,000) | AID 2718; in the data active means inhibition above about 26%, passing the limit was not always enough; inconclusive means no clear call, values can overlap the other calls
Rtt109 HAT inh = inhibitors of Candida albicans Rtt109/Vps75 histone acetyltransferase. purified Rtt109/Vps75, ThioGlo CoA-SH fluorescence, 4 h. inhibition, % at 34.9 µM. actives 0.16% (n = 330,000);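 active means inhibition of at least 50% in every replicate; inconclusive means best replicate reaches 50% inhibition but some replicates fall short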
Target sequence (Q5AAJ8 whole entry, looked up): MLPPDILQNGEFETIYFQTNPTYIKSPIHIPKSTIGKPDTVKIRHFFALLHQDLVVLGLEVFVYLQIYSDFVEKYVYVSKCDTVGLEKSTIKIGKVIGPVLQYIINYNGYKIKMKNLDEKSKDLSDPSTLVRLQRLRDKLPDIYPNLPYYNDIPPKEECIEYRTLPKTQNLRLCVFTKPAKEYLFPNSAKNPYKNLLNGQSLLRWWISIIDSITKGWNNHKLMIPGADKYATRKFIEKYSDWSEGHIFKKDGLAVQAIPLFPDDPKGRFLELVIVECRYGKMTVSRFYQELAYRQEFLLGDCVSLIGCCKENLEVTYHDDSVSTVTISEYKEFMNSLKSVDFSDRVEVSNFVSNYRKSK
ALR H2O2 inh = inhibitors of human sulfhydryl oxidase ALR; P55789; purified ALR, DTT oxidation, H2O2 HRP-luminol luminescence; inhibition, % (no concentration beside the values); actives 3.8% (n = 290,000); AID 485317;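 active means mean replicate inhibition above about 79%, with every replicate also reaching it, limit read from the data; inconclusive means only one of the two criteria met; inactive means mean below limit and not every replicate reaching it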
Target sequence (P55789 whole entry, looked up): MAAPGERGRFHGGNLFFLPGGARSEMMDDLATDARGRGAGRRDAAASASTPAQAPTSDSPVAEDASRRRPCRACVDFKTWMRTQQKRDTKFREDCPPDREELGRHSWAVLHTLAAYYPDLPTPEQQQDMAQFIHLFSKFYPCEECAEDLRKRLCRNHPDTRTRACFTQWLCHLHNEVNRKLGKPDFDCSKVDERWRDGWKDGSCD
Rce1 inh = yeast Ras-converting enzyme inhibition; actives 0.27% (n = 290,000); calls only; AID 2563; yeast membranes, quenched prenylated peptide cleavage fluorescence;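 active means fall in fluorescence gain of 50% or more versus controls, with final raw signal at or below 3038400; inconclusive means same 50% fall but final raw signal above 3038400; inactive means fall in fluorescence gain under 50%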
Efflux pump mplx = inhibitors of Candida antifungal efflux pumps expressed in yeast. AID 485275. actives 0.44% (n = 330,000). inhibition, % at 10 µM. S. cerevisiae Candida pump triplex, Nile Red efflux;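 active means plate passing quality check with inhibition over a set limit, or well fluorescence over plate mean plus 4 SD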;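 further: Nile Red retained in pooled yeast measured as flow cytometry median fluorescence; higher means more Nile Red kept so more efflux inhibition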
Large screens that a line does not name were inactive.

O/N=C(\COc1ccccc1O)c1ccccc1	ALR H2O2 inh 76.8 (no result: Rtt109 HAT inh)
CCc1nccn1CCC(=O)NC1CC(C)(C)Cc2c1cnn2-c1cccc(F)c1 (centres undefined)	none
CC1(C)CC(=O)C(Sc2nnc(-c3ccc(NS(C)(=O)=O)cc3)n2Cc2ccco2)C(=O)C1	ALR H2O2 inh 92 (no result: Rce1 inh)
CC(C)(C)Nc1c(-c2ccc(O)cc2)nc2ccc(Cl)cn12	none
CC(C)(CNCc1ccccc1)NS(=O)(=O)c1ccc(Cl)cc1	none (no result: Rce1 inh)
Cc1ccc(F)cc1NC(=O)N1c2ccccc2NC(=O)CC1C (centres undefined)	none
c1cc2c(c(NCc3ccncc3)c1)CCCC2	ALR H2O2 inh 99 (no result: Rce1 inh)
CCOc1ccc(NC(=O)CSc2nncc(=O)[nH]2)cc1	ALR H2O2 inh 99.4
CCOC(=O)N1CCN(C(=O)CCCn2c(=S)[nH]c3ccsc3c2=O)CC1	ALR H2O2 inh 95.4 (no result: Rce1 inh)
COc1ccccc1CNC(=O)CS(=O)Cc1nc(-c2ccccc2C)oc1C (centres undefined)	ALR H2O2 inh 99
O=C(Nc1cccc2ncccc12)c1ccco1	none
CC(C)CC(=O)Nc1ccc(Nc2ccccc2)cc1	ALR H2O2 inh 98.8
Cc1oc(-c2ccccc2F)nc1CSCC(=O)NC1CCCC1	none
COc1ccc(Cl)cc1NC(=O)C/C(C)=N/NC(=O)c1ccccc1Cl	none
Cc1ccc(N2C(=O)N(CC(=O)Nc3cc(C)cc(C)c3)C(=O)C2C)cc1 (centres undefined)	none
CC(C)(C)CC(=O)Nc1ccc(Nc2ccccc2)cc1	ALR H2O2 inh 98.5
C/C(=N\OCC(=O)OCC(=O)NC(=O)c1ccccc1)c1ccc2c(c1)OCO2	none
OCCn1c(-c2ccc(F)cc2)csc1=Nc1ccccc1	ALR H2O2 inh 95.9
Cc1cc(=O)oc2cc(NC(=O)C(C)N3C(=O)C4CCCCC4C3=O)ccc12 (centres undefined)	none (no result: ALR H2O2 inh, Rce1 inh)
CC(C)CCNC(=O)CSc1nc2ccccc2s1	none (no result: ALR H2O2 inh)
COc1ccc(NC2CCCN(C(=O)CCOc3ccccc3)C2)cc1 (centres undefined)	ALR H2O2 inh 99
COc1ccc(/C=N/NC(=O)c2cccc(NC(C)=O)c2)c(C(=O)O)c1OC	none
Cc1cc(N2CCOCC2)n2nc(C)c(-c3ccccc3)c2n1	none (no result: ALR H2O2 inh, Rce1 inh)
Cn1c(CO)nc2cc(N)ccc21	ALR H2O2 inh 80
Cc1ccccc1Nc1c(N)c(=O)oc2ccccc12	ALR H2O2 inh 98.8
CCCCCCCCn1c(=O)c(C(=O)OCC)c(O)c2ccccc21	none
C/C(=N/NC(=O)c1sc(NS(=O)(=O)c2ccc(C)cc2)nc1C)c1sc(N)nc1C	ALR H2O2 inh 99
Cc1ccc(NC(=O)COc2ccc(-n3cnnn3)cc2)cc1C	none
CCCCc1nc(C(N)=O)c2[nH]c(=O)n(-c3ccc(OCC)cc3)c2n1	HDAC3 inhib inconclusive
COc1ccc(-c2cccc(C3CC=CC4C3C(=O)N(Cc3ccccc3)C4c3cc(C)ccc3F)c2)cc1 (centres undefined)	none (no result: GRK2 aptamer HTS, HDAC3 inhib, Rtt109 HAT inh, ALR H2O2 inh, Efflux pump mplx)
CCn1c(C)c(CS(=O)(=O)c2ccccc2)[nH]c1=O	Rtt109 HAT inh 119
CCN(CC)c1ccc(/C=C/c2nc3ccccc3s2)cc1	Efflux pump mplx 1.0 (no result: Rtt109 HAT inh)
N#Cc1cccc(C#N)c1Oc1ccc(S(=O)(=O)Nc2ccc(Cl)cc2)cc1	none (no result: HDAC3 inhib, Rce1 inh)
Oc1ccc(Cl)cc1CNc1cnc2ccccc2c1	none
NNC(=O)c1cccc(COc2ccccc2Br)c1	ALR H2O2 inh 98.4
Cc1nn(C(=O)c2ccccc2)c2c1C(=O)CC(C)(C)C2	HDAC3 inhib 90.9
CS(=O)(=O)c1ccc(Sc2nc3ccccc3[nH]2)c([N+](=O)[O-])c1	none
O=C(CCCc1ccccc1)Nc1nncs1	none
CCOc1ccc(NC(=O)Nc2ccc3c(c2)nnn3C)cc1	ALR H2O2 inh 98.6
COc1cc(NC(=O)CSCc2ccc(Cl)cc2Cl)c(C(=O)O)cc1OC	none
CC(C)=C1SC(N2CCN(c3ccc(C)cc3)CC2)=NC1=O	ALR H2O2 inh 94.0
COc1ccc([C@H]2CC(=O)C=C(c3ccc(OC)c(F)c3)C2)cc1	none (no result: Rce1 inh)
Nc1ccc(-c2nc3ccc(-c4nc5ccccc5o4)cc3[nH]2)cc1	none
Cc1ccc(CSC2=NCCN2C(=O)c2ccco2)cc1	ALR H2O2 inh 95
COc1ccccc1CCNC(=O)Cc1cccs1	none
O=C(NCc1cccs1)C1CCN(c2ccc(S(=O)(=O)N3CCOCC3)cc2Cl)CC1	none
N/C(=N\OC(=O)c1ccc2c(c1)OCO2)c1cccc([N+](=O)[O-])c1	none
NC(=S)NNC(=O)COc1ccccc1O	ALR H2O2 inh 89.0
CN1C(=O)c2ccccc2N(C)C1c1ccccc1Cl (centres undefined)	Rce1 inh active
O=[N+]([O-])c1cccc(Cl)c1NCCNc1ncc(C(F)(F)F)cc1Cl	ALR H2O2 inh 99.8
Cc1ccc(NC(=O)COc2ccc(/C(N)=N/O)cc2)cc1C	ALR H2O2 inh 99
CC1CCN(C(=O)c2[nH]cnc2C(=O)Nc2ccon2)CC1	none (no result: Rce1 inh)
CC(C)NC(=S)NN(c1ccccc1)c1ccccc1	ALR H2O2 inh 99.4
CN1C(=O)/C(=C/c2ccccc2Cl)Sc2ccc(C(=O)N3CCCC3)cc21	none
COc1ccc(N=C2C(=O)N3CCCc4cccc2c43)cc1	ALR H2O2 inh 98.6
COc1cc(/C=C(/C#N)C(=O)Nc2ccccc2)ccc1OCc1ccc(C(=O)O)cc1	none (no result: Rce1 inh)
Cc1ccc(NC(=O)C2CCCN(S(=O)(=O)c3cnc[nH]3)C2)cc1F (centres undefined)	none (no result: Rce1 inh)
O=C1CCN(S(=O)(=O)c2ccc(Cl)cc2)N1	none (no result: Rce1 inh)
COc1ccc2nc3cc(Cl)ccc3c(Nc3cc(CN4CCCC4)c(O)c(CN4CCCC4)c3)c2n1	ALR H2O2 inh 98.7 (no result: Rtt109 HAT inh)
O=c1[nH]c(=O)c2[nH]c(=S)n(-c3ccccc3)c2[nH]1	none (no result: GRK2 aptamer HTS, HDAC3 inhib, ALR H2O2 inh, Rce1 inh, Efflux pump mplx)
CCOC(=O)CSC1=C(C#N)C(=O)NC(c2ccc(OC)c(OC)c2)S1 (centres undefined)	ALR H2O2 inh 99
O=C(O)CCC(=O)c1ccc2ccc3cccc4ccc1c2c34	ALR H2O2 inh 87 (no result: Rtt109 HAT inh)
N#Cc1c(NC(=O)CN2CCOCC2)oc(-c2ccccc2)c1-c1ccccc1	ALR H2O2 inh 99
CC1CCCC(C)N1C(=O)COC(=O)c1cncc(Br)c1 (centres undefined)	none (no result: Rce1 inh)
